The text below walks through data of PubChem BioAssay.

The nature of test [1]: P. berghei load reduction in hepatocytes – cell-based, HepG2, luciferase luminescence, HepG2 viability, primary screen (AID 624349; in the data active means parasite load remaining mostly below about 12%, no sharp cut-off; inactive means mostly above about 10%;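 further: 100% = mean of DMSO negative control wells on the same plate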). The settings on record: P. berghei liver stage in HepG2, luciferase luminescence, concentration not given here; parasite load remaining: stronger effect = lower value; viability: measured here: HepG2 viability without parasites.
Test [2] is described as follows: EMT-state selective cytotoxicity in co-culture – imaging, PC-3E GFP, TEM4-18 mCherry, primary screen (AID 1345086;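 active means compounds killing one labelled cell type while sparing the other, by normalised counts and ratio limits, not self-fluorescent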;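 on all read-outs here: cells exposed to compound for 72 h before imaging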;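 on red/green cell ratio (normalised): normalised mesenchymal count divided by normalised epithelial count so high means epithelial killing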). Particulars: PC-3E GFP / TEM4-18 mCherry co-culture, imaging cell counts, at 1 µM; for red/green cell ratio (normalised): actives lie on both sides, counts scaled to control wells, 1 = unselective.
The nature of test [3]: viability loss in pontine glioma line – cell-based, SU-DIPG-XIII, MIPE4.0, CellTiter-Glo, qHTS, dose response (AID 1347061; cut-off not given, nearly all actives have AC50 up to about 37 µM;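 further: cells exposed to compound for 48 hours before readout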). Particulars: CellTiter-Glo ATP luminescence.
Test [4] in a line: viability loss in pontine glioma line – cell-based, JHH-DIPG-1, MIPE4.0, CellTiter-Glo, qHTS, dose response (AID 1347062; cut-off not given, nearly all actives have AC50 up to about 27 µM). Particulars: JHH-DIPG-1 viability, CellTiter-Glo ATP luminescence.
A short description of test [5]: viability loss in pontine glioma line – cell-based, SU-DIPG-XIII, MIPE5.0, CellTiter-Glo, qHTS, dose response (AID 1347064; cut-off not given, nearly all actives have AC50 up to about 23 µM). Particulars: CellTiter-Glo ATP luminescence.
Test [6] can be described thus: viability loss in pontine glioma line – cell-based, SU-DIPG-XXV, MIPE5.0, CellTiter-Glo, qHTS, dose response (AID 1347065; cut-off not given, nearly all actives have AC50 up to about 26 µM;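 further: cells exposed to compound for 48 hours before ATP readout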). The settings on record: CellTiter-Glo ATP luminescence.
Test [7] is described as follows: growth inhibition of DIPG cells – cell-based, MIPE4.0 library, CellTiter-Glo luminescence, qHTS (AID 1347066; cut-off not given, nearly all actives have AC50 up to about 30 µM;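 further: cells exposed to compound for 48 hours before readout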). The settings on record: SU-DIPG-VI viability, CellTiter-Glo ATP luminescence.
Test [8] in a line: JHH-DIPG-1 glioma cell viability, MIPE5.0 library, CellTiter-Glo luminescence, qHTS (AID 1347067; cut-off not given, nearly all actives have AC50 up to about 26 µM;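 further: cells exposed to compound for 48 hours before readout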). Particulars: JHH-DIPG-1 glioma viability, CellTiter-Glo ATP luminescence.
Test [9] in a line: growth inhibition of DIPG cells – cell-based, MIPE5.0 library, qHTS (AID 1347068; cut-off not given, nearly all actives have IC50 up to about 30 µM). Particulars: SU-DIPG-XXV viability.
Test [10] deals with NAD(+) hydrolase SARM1 (Homo sapiens) (UniProt Q6SZW1). Kind of test: blocking NAD cleavage by SARM1 SAM-TIR – cell lysate, NAD-Glo luminescence (AID 1508614;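 active means compound whose remaining NAD level is above about 45 nM, limit read from the data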). The settings on record: SAM-TIR HEK293T lysate NADase, at 1 µM, stronger effect = higher value.
Test [11] has as its target Mitogen-activated protein kinase 7 (Homo sapiens) (UniProt Q13164). The experiment in a line: Gal4-ERK5 driven luciferase induction – cell-based, HTS, primary screen (AID 1508626;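 active means luciferase signal above three times the same-plate solvent-only control wells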;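 further: luciferase driven by Gal4-ERK5 fusion binding five Gal4 sites before minimal TATA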). Particulars: HeLa Gal4-ERK5 transactivation, 18 h, at 5 µM, stronger effect = higher value.
Test [12] is described as follows: compounds altering circadian rhythm period length – cell-based, LOPAC library, luminescence reporter (AID 2774).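 Further: values are relative to mean of DMSO wells on each plate.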 Particulars: circadian reporter cells, at 7 µM, actives lie on both sides.
The test system of test [13] is Hepatitis C virus NS3 helicase. The experiment in a line: blockers of NS3h binding to ssDNA – biochemical, fluorescence polarization, LOPAC1280 library, primary screen (AID 687035; in the data active means inhibition above about 37%). Particulars: Purified HCV NS3 helicase, Cy5-dT15 ssDNA binding fluorescence polarization; stronger effect = higher value; concentration not given here.
The nature of test [14]: compounds altering Cy5-DNA-NS3h complex signal – biochemical, LOPAC1280, artefact control for HCV NS3 helicase inhibitor project (AID 687037). Particulars: Cy5-DNA-NS3h complex fluorescence interference counterscreen.
Test [15] in a line: viability loss in pontine glioma line – cell-based, SU-DIPG-IV, MIPE4.0, CellTiter-Glo, qHTS, dose response (AID 1347063; cut-off not given, nearly all actives have AC50 up to about 30 µM;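 further: compound exposure lasted 48 hours before the viability readout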). The settings on record: CellTiter-Glo ATP luminescence.
Test [16] is described as follows: viability loss with induced miR-34 in A549 – imaging, A549 dox-inducible miR-34, nuclei and caspase counts, primary screen (AID 1347080;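 active means compounds whose cell count with miR-34 switched on is under 0.7 times the count with it off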). Particulars: A549 miR-34 inducible, Hoechst nuclei count, 48 h.
Test [17] in a line: blockers of cellular phospholipid synthesis – cell-based, LOPAC library, screen 4, primary screen (AID 1347384). Particulars: animal cells, phospholipid biosynthesis inhibition screen; at 10 µM.
Test [18] is described as follows: galactose survival enhancers in mitochondrial complex I cybrids – cell-based, galactose medium, ATP luminescence, primary screen (AID 1645843;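 active means z-score of at least 1.8 in each of two replicates, scored against plate mean and spread of sample wells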;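 further: positive z means more ATP and so rescue of galactose-driven cybrid death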). Particulars: complex I mutant cybrid cells, 72 h, stronger effect = higher value.
Test [19] in a line: viability loss in pontine glioma line – cell-based, SU-DIPG-XVII, MIPE5.0, CellTiter-Glo, qHTS, dose response (AID 1347060; cut-off not given, nearly all actives have AC50 up to about 26 µM). The settings on record: CellTiter-Glo ATP luminescence.
The mark [20] stands for this setting: measured here: epithelial PC-3E GFP cell survival.
[21] abbreviates: measured here: mesenchymal TEM4-18 mCherry cell survival.
Where [22] appears, read: stronger effect = lower value, cell number ratio, induced over uninduced.
Setting [23] is: measured here: relative caspase fold change +Dox/-Dox.
Setting [24] is: measured here: total cells with miR-34 induction, stronger effect = lower value.
Setting [25] is: measured here: total cells without miR-34 induction.

Structures are written as SMILES. Several values for one entry are separate records, joined by “and”; a condition that tells them apart may be missing. Equal values may be shown once. Inconclusive results are not listed. Activity calls are given as the source filed them. Unless noted, how the calls were made is not given here.

Sequence of Mitogen-activated protein kinase 7 (Homo sapiens) (Q13164 whole entry, looked up, the tested form may be a part): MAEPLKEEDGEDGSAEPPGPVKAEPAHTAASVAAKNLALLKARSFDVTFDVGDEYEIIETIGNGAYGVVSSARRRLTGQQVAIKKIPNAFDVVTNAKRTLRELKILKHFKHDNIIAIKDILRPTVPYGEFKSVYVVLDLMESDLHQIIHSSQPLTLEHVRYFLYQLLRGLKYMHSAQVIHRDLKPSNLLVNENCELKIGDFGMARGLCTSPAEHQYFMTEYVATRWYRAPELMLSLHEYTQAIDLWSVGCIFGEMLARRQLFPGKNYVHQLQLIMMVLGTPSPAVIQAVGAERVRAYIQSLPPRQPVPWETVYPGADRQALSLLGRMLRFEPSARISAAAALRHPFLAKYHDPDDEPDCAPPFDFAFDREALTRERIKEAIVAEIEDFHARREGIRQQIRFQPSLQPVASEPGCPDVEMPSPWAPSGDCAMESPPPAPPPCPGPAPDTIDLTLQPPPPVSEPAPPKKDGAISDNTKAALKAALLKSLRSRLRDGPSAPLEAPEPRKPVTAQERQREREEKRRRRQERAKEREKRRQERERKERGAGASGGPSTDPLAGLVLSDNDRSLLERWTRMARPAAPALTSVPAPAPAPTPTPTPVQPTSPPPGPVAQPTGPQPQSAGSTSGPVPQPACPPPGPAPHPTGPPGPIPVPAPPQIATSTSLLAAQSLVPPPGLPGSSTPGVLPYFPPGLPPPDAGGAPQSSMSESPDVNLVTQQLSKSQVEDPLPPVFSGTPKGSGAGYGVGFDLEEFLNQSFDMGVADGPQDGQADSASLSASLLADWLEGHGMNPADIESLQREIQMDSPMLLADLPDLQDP
Sequence of NAD(+) hydrolase SARM1 (Homo sapiens) (Q6SZW1 whole entry, looked up, the tested form may be a part): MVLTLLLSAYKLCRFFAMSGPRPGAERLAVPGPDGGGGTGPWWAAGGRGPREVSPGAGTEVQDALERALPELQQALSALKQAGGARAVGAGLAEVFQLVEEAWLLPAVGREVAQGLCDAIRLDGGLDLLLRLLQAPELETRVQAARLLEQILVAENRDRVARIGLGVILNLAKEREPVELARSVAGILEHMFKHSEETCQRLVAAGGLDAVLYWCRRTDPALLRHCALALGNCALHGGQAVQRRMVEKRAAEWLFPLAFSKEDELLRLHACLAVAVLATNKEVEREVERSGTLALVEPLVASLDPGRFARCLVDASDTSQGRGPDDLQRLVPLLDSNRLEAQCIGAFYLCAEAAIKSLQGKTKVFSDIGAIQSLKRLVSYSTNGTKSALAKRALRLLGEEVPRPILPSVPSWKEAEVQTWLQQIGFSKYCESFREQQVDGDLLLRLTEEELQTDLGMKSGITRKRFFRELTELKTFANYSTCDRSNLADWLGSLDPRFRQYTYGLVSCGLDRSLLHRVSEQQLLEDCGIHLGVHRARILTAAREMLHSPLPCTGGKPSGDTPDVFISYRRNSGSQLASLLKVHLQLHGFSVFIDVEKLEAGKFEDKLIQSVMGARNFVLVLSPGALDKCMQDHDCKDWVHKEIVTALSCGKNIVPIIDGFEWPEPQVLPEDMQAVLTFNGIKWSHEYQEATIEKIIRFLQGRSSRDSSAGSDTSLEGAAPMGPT

`N[C@@H](CC(=O)N1CCn2c(nnc2C(F)(F)F)C1)Cc1cc(F)c(F)cc1F`: in [1], the parasite load remaining is 48.9% (inactive). The compound also displayed a viability in [1] of 95.5%. Also, the red/green cell ratio (normalised) in [2] is 1.25 (inactive). Moreover, the results for the normalised cell number in [2] (setting [20]) and in [2] (setting [21]) were 0.94 and 1.18, respectively. Besides, the call in [3], in test [4], in test [5], in test [6], in test [7] and in [8] was inactive. Moreover, the call in [9] was inactive. The remaining NAD in [10] was 10 nM (inactive). The luciferase signal in test [11] is 92 AU (inactive).
As for `CC1=C(C(=O)O)N2C(=O)[C@@H](NC(=O)C(N)c3ccccc3)[C@H]2SC1` (some centres not stated), in test [12], the period change was 0.02 h (inactive). For the same compound, in test [1], the parasite load remaining is 96% (inactive) and 49.4% (inactive). In test [1], the viability is 72.1% and 86.5%. Also, the inhibition in [13] was -4% (inactive). Also, in test [14], the fluorescence ratio (interference) was 0.9 (inactive). For the same compound, in [2], the red/green cell ratio (normalised) was 1.15 (inactive). Besides, the normalised cell number in test [2] (setting [20]) is 1.06; in test [2] (setting [21]) it was 1.23. The outcome in [3], in [4], in test [15], in test [7] and in test [17] was inactive. Moreover, the fold change is 1.03 (inactive) and 0.832 (inactive) in test [16] (setting [22]); 1.45 and 2.29 in test [16] (setting [23]). Moreover, the cell count in test [16] (setting [24]) is 10100 and 11100; in test [16] (setting [25]), 9800 and 13300. Besides, the z-score in test [18] was 0.41 (inactive).
Consider `CCCCS(=N)(=O)CCC(N)C(=O)O` (configuration not stated), for which the period change in test [12] was -0.105 h (inactive). In test [13], the inhibition is 1% (inactive). For the same compound, in [14], the fluorescence ratio (interference) was 1 (inactive). Also, the red/green cell ratio (normalised) in [2] was 0.93 (inactive). The normalised cell number in test [2] (setting [20]) worked out at 0.89; in [2] (setting [21]), 0.83. Moreover, the compound was classed as inactive in test [19], in [3], in test [4], in [15], in test [6] and in test [7]. Moreover, the result in test [8], in test [9] and in test [17] was inactive. Further, the results for the fold change in [16] (setting [22]) and in test [16] (setting [23]) were 0.991 (inactive) and 1.82, respectively. Also, the cell count in test [16] (setting [24]) is 9560; in test [16] (setting [25]), 9650. Also, the z-score in [18] is -0.42 (inactive).
